Assay outcomes as filed in PubChem BioAssay.
Hits are enriched below; roughly 7.9% of the tested compounds scored in any of these assays.
FMDV antiviral = foot and mouth disease virus antiviral activity. FMDV antiviral cell-based qHTS. Potency, µM (series often up to 57.9 µM), for inactives: top-dose activity change, negative = inhibition, actives largely listed as inhibitors. 410,000 compounds, 1.2% hits. AID 1159524; calls by dose curve; tested in HEK293T cells; also: read-out not given here; potency is read from the fitted curve at half-maximal effect; nearly all actives have a fitted effect of over 45% in size
HCMV inh = blocks human cytomegalovirus replication. HFF cells, HCMV-luciferase reporter, 72 h; stronger effect = lower value. activity change, negative = inhibition, % at 57.5 µM. 410,000 compounds, 4.5% hits. AID 1259415; in the data active = activity change below about -60%; inconclusive = no clear call, values can overlap the other calls; inactive = above about -39%
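Luciferase read-out from HCMV-luciferase-infected HFFs (MOI 1 PFU/cell) 72 h post infection at 37C; compounds added after 16 h cell attachment; activity normalized between buffer-only basal and Salinomycin (10uM) inhibitor controls.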
Lassa entry inh = Lassa virus entry inhibition; Lassa virus pseudotype entry inhibition, cell reporter; Potency, µM (doses to about 37.9 µM), inactives show at the top dose activity change, negative = inhibition, most hits filed as inhibitors; 300,000 compounds, 1.2% hits; AID 540256; calls by dose curve; tested in HEK293 cells; also: potency is read from the fitted curve at half-maximal effect; nearly all actives have a fitted effect of over 50% in size
MARV entry inh = inhibitors of Marburg virus binding or cell entry | Marburg virus pseudotyped entry inhibition, cell reporter | Potency, µM (series often up to 37.8 µM), for inactives: at the highest dose activity change, negative = inhibition, actives largely listed as inhibitors | 300,000 compounds, 1.8% hits | AID 540276; calls by dose curve; tested in HEK293 cells; also: potency is read from the fitted curve at half-maximal effect
HCV inh = HCV inhibition | Huh7.5.1 HCVcc-Cre infection, luciferase reporter, 44 h | Potency, µM (highest dose often 41.8 µM), inactives show at the highest dose activity change, negative = inhibition, hits mostly inhibitors | 340,000 compounds, 3.4% hits; active = well fitted inhibition curve with a large enough effect; inconclusive = small, poorly fitted or top-dose-only effect, or another doubt; inactive = no such curve, though single readings can be large or run the other way; also: potency is read from the fitted curve at half-maximal effect
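Reporter virus HCVcc-Cre (~0.5 moi) infects cells exposed to compound; seeding density 1,000 cells/well with 4 h settling beforehand. Luminescence, 15 sec read, taken 44 h post-infection following a 15 min RT substrate incubation.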
* = called active by the depositor; ? = inconclusive; nt = no result shown; ! = a repeat was not active; [ ] = dose if it differs, or a comment. % is scaled to controls: 0 for no effect and ±100 for the full control effect.

SMILES | FMDV antiviral | HCMV inh | Lassa entry inh | MARV entry inh | HCV inh
O=C(O)c1cccc(NS(=O)(=O)c2ccc(-c3ccc(S(=O)(=O)Nc4cccc(C(=O)O)c4)cc3)cc2)c1 | -17% | -72* | nt | nt | 27%
COC(=O)c1sccc1S(=O)(=O)N(CC(=O)NCc1ccc(C)cc1)c1ccc(C)c(C)c1 | 3% | 4 | -21%[46.1 µM] | nt | nt
Cc1ccc(C)c(N(C(=O)CCC(=O)Nc2cc(C)on2)C(C(=O)NC2CCCC2)c2ccco2)c1 (stereo not given) | -18% | 16 | -30% | ? | 0%
COc1ccccc1C(=O)Nc1ccc(OCC(=O)N2CC(C)OC(C)C2)cc1 (stereo not given) | 20% | 10 | nt | nt | -4%
O=S1(=O)CC(N2CCCCC2)CN1Cc1ccc(F)cc1 (stereo not given) | 0% | -13 | ? | nt | nt
COc1cccc(C2=NOC(C(=O)NCc3ccc(F)cc3)C2)c1 (stereo not given) | -9% | 43 | -7% | 15% | 15%
Cc1ccc(/C=C/C(=O)c2ccccc(=O)c2O)cc1C | ? | -66* | ? | 16µM* | ?
CCN(C(=O)c1ccc(=O)[nH]c1)c1c(N)n(Cc2ccccc2)c(=O)[nH]c1=O | -7% | -40 | nt | nt | 10%
Fc1ccccc1-c1nc(NCc2ccco2)c2ccccc2n1 | -29% | -81* | -20% | -25%[46.1 µM] | -25%
C=CCNc1nc(-c2ccccn2)nnc1-c1ccccc1 | -10% | -103* | ? | ? | ?
C/C(=N\NC(=O)C(C)Oc1ccc([N+](=O)[O-])cc1)c1ccccn1 (stereo not given) | -26% | -104* | 12µM* | ? | ?
CCOC(=O)Cc1csc(NC(=S)NC(=O)c2ccc(C)cc2)n1 | -1% | -96* | nt | nt | -2%
CC(=O)Oc1ccc(-c2ccc(C(=O)NCCc3ccc(S(N)(=O)=O)cc3)cc2)cc1 | -15% | -1 | -10%[46.1 µM] | ? | 6%
COc1ccccc1NC(=O)N1CC=C(c2c[nH]c3ccccc23)CC1 | -2% | 43 | nt | 21%[46.1 µM] | nt
CN(C)c1ncc2nc(-c3cccs3)c(=O)n(C[C@H]3CCCO3)c2n1 | 22% | nt | nt | nt | nt
O=C(Nc1ccn(-c2ccccc2)n1)c1ccccc1Br | 52% | -13 | nt | nt | 3%
CCCNC(=O)/C=C/c1ccc(C(C)C)cc1 | 48% | 22 | 18µM* | ? | -9%
COc1ccc(NS(=O)(=O)c2cccc(C(=O)NC3CCN(Cc4ccccc4)CC3)c2)cc1 | -25% | -65* | ? | ? | ?
CCN1CCN(c2ccc(NC(=O)c3ccc4c(c3)[nH]c(=O)n4Cc3ccc(F)cc3)cc2)CC1 | -22% | ? | ? | ? | 7.1µM*
CCOc1ccc(/C=C/c2nc3ccccc3n2S(=O)(=O)c2cccc(Cl)c2)cc1 | -16% | -80* | -2%[46.1 µM] | ? | nt
COc1ccccc1CNC(=O)CSc1nc(=O)[nH]c2c1CCC2 | -7% | -28 | 0%[46.1 µM] | nt | nt
CN1C(C(=O)NC(C)(C)C)=CC(c2ccc3c(c2)OCO3)=NS1(=O)=O | -9% | -8 | -7%[46.1 µM] | 13%[46.1 µM] | nt
CC(C)N1CCC(N2CCN(Cc3ccc(-c4ccc(Cl)cc4)o3)CC2CCO)CC1 (stereo not given) | -15% | 29 | ? | 3.2µM* | 4µM*
CC(C)c1ccc(/C=C/C(=O)NCCCc2ccccc2)cc1 | -9% | -40 | 9% | 5% | 3%
CCOc1ccc(NC(=O)CC2C(=O)N(c3ccc(OC)cc3)C(=O)N2CCc2cccs2)cc1 (stereo not given) | 5% | -27 | 7.3µM* | ? | -21%
SMILES | FMDV antiviral | HCMV inh | Lassa entry inh | MARV entry inh | HCV inh
Cc1nn(Cc2ccccc2Cl)c(C)c1NC(=O)c1nc2ncccn2n1 | -14% | -63* | -1% | 4% | 16%
Oc1ccc(-c2cn3cc(C(F)(F)F)ccc3n2)cc1 | -27% | -27 | 2µM* | 5.8µM* | -3%
Cc1ccc(NC(=O)CCCc2nnc3n(C)c(=O)c4sccc4n23)cc1F | 1.3µM* | -31 | ? | 18%[46.1 µM] | nt
CC(C)C[C@H]1CN(CCCC[C@H]2CNC(=O)C(=O)N2CCc2ccc(O)cc2)C(=O)C(=O)N1CCc1ccc(O)cc1 | -18% | 7 | nt | nt | nt
O=C(CSc1cn(CCNC(=O)c2ccc3ccccc3c2)c2ccccc12)NCc1ccco1 | ? | -68* | nt | nt | ?
COc1ccc(NS(=O)(=O)c2cccc(C(=O)NCC3(N4CCOCC4)CCCCC3)c2)cc1 | 24% | -67* | ? | ? | 1%
O=C(Cc1ccc(Cl)cc1)Nc1nnc2n1CCS2 | 18% | 3 | -1%[46.1 µM] | nt | nt
CCOc1ccc(CCNc2ncnc3onc(-c4ccc(Cl)cc4)c23)cc1OCC | ? | -26 | ? | 7.9µM* | nt
CC(=O)NCCc1ccc(S(=O)(=O)Nc2ccc(NC(=O)c3ccc(F)cc3)cc2)cc1 | 49% | 61 | -13% | -1% | 10µM*
O=C(NC1CCCC1)C(c1ccncc1)N(Cc1ccccc1)C(=O)c1ccc(-c2ccccc2)[nH]1 (stereo not given) | -3% | -12 | ? | ? | ?
CCOC(=O)NN=C1C[C@@H](O)[C@@H](O)[C@@H]2[C@H]3C(=O)N(Cc4ccccc4)C(=O)[C@@H]3CC[C@@H]12 | nt | nt | nt | 25%[14.2 µM] | nt
CCOC(=O)/C(=C\c1cn(C)c2ccccc12)[N+](=O)[O-] | 28µM* | 90 | 0% | 14% | 8%
O=C(Nc1ccc(F)cc1)c1csc(C(O)Cc2ccccc2)n1 (stereo not given) | nt | 50 | nt | nt | nt
COc1cccc(Nc2nc(C)nc3c2oc2ccccc23)c1 | -25% | 32 | 25%[46.1 µM] | ? | 11µM*
Cn1c(C(=O)NCc2ccccc2Cl)cc2sc(Cl)cc21 | 12% | -62* | nt | 3.2µM* | nt
CCOC(=O)c1[nH]nc(-c2c(O)cc(C)cc2O)c1-c1csc(C)n1 | -13% | -22 | -1% | 12% | 10%
Cc1noc2ncnc(N3CCN(c4cccc(Cl)c4)CC3)c12 | 25µM* | -72* | nt | nt | 10µM*
O=C(Nc1ccc(S(=O)(=O)N2CCCC2)cc1)c1ccc2c(=O)n3c(nc2c1)CCCCC3 | ? | -90* | -2% | 2.5µM* | 11µM*
Cc1ccccc1NC(=O)C(=O)NCC(c1ccc2c(c1)OCO2)N1CCN(c2ccccc2)CC1 (stereo not given) | -11% | ? | 10µM* | nt | nt
CN1CCC(=O)N([C@H](CN=[N+]=[N-])Cc2ccccc2)CC1 | -6% | -5 | nt | nt | 8%
Cc1ccc(S(=O)(=O)N2CCCc3cc(NC(=O)c4c(F)cccc4F)ccc32)cc1 | -8% | -69*! | -30%[46.1 µM] | nt | 10µM*
O=C1c2ccccc2S(=O)(=O)N1Cc1nc2ccccc2s1 | ? | -73* | 1µM* | ? | 20%
COC[C@@H]1CCCN1[C@@H]1C[S+](=O)([O-])N[C@@H]1COCc1ccccc1 | nt | nt | -2%[46.1 µM] | nt | nt
CCOc1ccc(NS(=O)(=O)c2cccc(C(=O)NCC3(N(C)C)CCCCC3)c2)cc1 | 2% | -31 | ? | 11µM* | ?
COc1ccc(C(=O)NCCCOC(C)C)cc1OC1CCN(C(C)=O)CC1 | 74% | 59 | 2% | ? | 24%
COc1ccc(CC(=O)Nc2cccc3ccccc23)cc1OC | ? | -85* | ? | -26% | ?
